Hits are enriched below; roughly 8.1% of the tested compounds scored in any of these assays.
PD-1 reversal: reversal of PD-1 mediated T-cell inhibition; primary human CD4 T cells, PD-L1 beads, CellTiter-Glo 96 h; activation, % (concentration not given with the values); 29,000 tested, under 10 active; AID 2316; call rule not given here;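 note: 0% = median vehicle wells and 100% = positive control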
MITF inh: blocks MITF activity. TRPM1 promoter luciferase, luminescence, 24 h. inhibition, % (concentration not given with the values). 0.28% of 37,000 active. AID 2240; in the data active = inhibition above about 85%; inconclusive = no clear call, values can overlap the other calls; inactive = below about 68%;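 note: human melanocyte line stably carrying TRPM1 promoter luciferase reporter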
NOMO-1 viab: STK33 inhibitor candidate reducing NOMO-1 cell viability; 7.5% of 37,000 active; AID 2330; NOMO-1 AML viability, CellTiter-Glo luminescence, 72 h; inhibition, % (test concentration not listed); in the data active = inhibition above about 80%; inconclusive = no clear call, values can overlap the other calls
Hedgehog inh: blocks Sonic Hedgehog signaling; 2.1% of 22,000 active; Shh-LIGHT2 Gli-luciferase reporter, 30 h; inhibition, % (test concentration not listed); AID 2313;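 active = mean inhibition across valid replicates above about 65%, limit read from the data; inconclusive = mean under the limit, yet half or more replicates past it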;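 note: pathway switched on by Shh-conditioned medium diluted 1 in 25 in low serum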
An asterisk follows results filed as active; ? = inconclusive; · = not tested or not shown.

SMILES	PD-1 reversal	MITF inh	NOMO-1 viab	Hedgehog inh
COc1ccc(NC(=O)Nc2ccc3c(c2)C(=O)N([C@@H](C)CO)C[C@@H](C)[C@@H](CN(C)Cc2ccc(Oc4ccccc4)cc2)O3)cc1	-5	6	117*	94*
CC1(C)C=Cc2c(c(CCO)c3occ(-c4ccc(O)c(O)c4)c(=O)c3c2O)O1	0	-32	40	28
Cc1ccc(S(=O)(=O)/C(C#N)=C/Nc2cc(C(F)(F)F)cc(C(F)(F)F)c2)cc1	0	26	89*	101*
CC(=O)Nc1ccc(NC(=O)CCCN2C(=O)c3ccccc3C2=O)cc1	1	-20	-28	·
C[C@@H]1CN([C@@H](C)CO)C(=O)c2cc(NC(=O)C3CCCCC3)ccc2O[C@@H]1CN(C)CC1CC1	0	-6	-21	-5
Cc1cc(C)c(C#N)c(SCCS(=O)(=O)c2nc3ccccc3s2)n1	-13	38	128*	·
COc1ccc(OC)c(NC(=O)COc2ccc(C(=O)Nc3ccc(Cl)cc3)cc2)c1	·	4	8	·
COc1cccc2c1C(=O)c1c(O)c3c(c(O)c1C2=O)C[C@@](O)(C(=O)CO)C[C@@H]3OC1CC(N)C(O)C(C)O1 (stereo partly specified)	-24	62	98*	83*
CCOC(=O)CSc1c(-c2cccs2)[nH]c2ccccc12	-3	37	139*	-15
O=C1/C(=C/c2ccc(O)cc2)SC(=S)N1CCc1ccccc1	-2	2	102*	·
COc1cc(OC)c(C(O)C(C)O)cc1OC (stereo unspecified)	2	2	90*	-1
Cc1noc(C)c1S(=O)(=O)N(C)C[C@H]1Oc2ccc(NS(=O)(=O)c3ccc(F)cc3)cc2C(=O)N([C@H](C)CO)C[C@H]1C	·	2	-8	-33
N#CC1=C(N)Nc2c(c(=O)oc3ccccc23)C1c1ccc(Br)cc1 (stereo unspecified)	-4	25	34	72*
CC(=O)c1cccc(N(CC(=O)N2CCN(c3ccccc3F)CC2)S(C)(=O)=O)c1	2	-6	20	·
COc1cc(CO)ccc1OCc1cccc(C(=O)O)c1	2	93*	19	·
COc1ccc2c(c1OC)C(=O)OC2[C@H]1c2c(cc3c(c2OC)OCO3)CCN1C (stereo partly specified)	·	-2	37	-38
O=C(Nc1cccnc1)C1CC(c2ccc(Cl)c(Cl)c2)=NO1 (stereo unspecified)	-1	14	33	·
Nc1nnc(SCC(=O)c2ccc3ccccc3c2)s1	-3	-34	-9	·
O=C(COc1ccc(Cl)cc1)N1CCN(Cc2ccc3c(c2)OCO3)CC1	·	10	10	28
CCOC(=O)c1c(NC(=O)CSc2nc(C)nc3sc4c(c23)CCC4)sc(C)c1C	·	-14	-4	·
C[C@@H]1CN([C@H](C)CO)C(=O)c2cccc(NC(=O)Nc3ccc(C(F)(F)F)cc3)c2O[C@H]1CN(C)Cc1ccccc1	-7	33	101*	-4
N#CC(C(=O)c1cccs1)=C1SCCCS1	0	-56	39	-22
C[C@H]1CN([C@@H](C)CO)C(=O)c2cccc(NC(=O)C3CCCCC3)c2O[C@H]1CN(C)S(=O)(=O)c1ccc(F)cc1	1	-12	21	82*
NC(=O)C1c2ccccc2Oc2ccccc21	-1	-10	42	-64
C[C@H](CO)N1C[C@H](C)[C@@H](CN(C)C(=O)Nc2ccc(F)cc2)Oc2c(NC(=O)c3ccncc3)cccc2C1=O	0	5	-8	-20
SMILES	PD-1 reversal	MITF inh	NOMO-1 viab	Hedgehog inh
COc1cc(C[C@H]2COC(=O)[C@@H]2Cc2ccc(O)c(OC)c2)ccc1O	·	·	·	-47
C[C@@H]1CN([C@H](C)CO)C(=O)Cc2cc(NC(=O)CCC(F)(F)F)ccc2O[C@H]1CN(C)Cc1ccc(-c2ccccc2)cc1	-2	7	34	1
COc1ccc(S(=O)(=O)Nc2ccc3c(c2)C(=O)N([C@@H](C)CO)C[C@@H](C)[C@H](CN(C)Cc2ccc(Oc4ccccc4)cc2)O3)cc1	-2	37	108*	·
ONC=Nc1ccc2nnc(-c3ccccc3)n2n1	1	-2	61	·
C[C@H]1CN([C@@H](C)CO)C(=O)c2cc(NC(=O)Nc3ccc(C(F)(F)F)cc3)ccc2O[C@@H]1CN(C)C(=O)Nc1ccc(F)cc1	-3	8	14	-9
C[C@H](CO)N1C[C@H](C)[C@H](CN(C)Cc2ccncc2)Oc2ccc(NC(=O)Nc3cccc4ccccc34)cc2C1=O	4	7	98*	·
Clc1ccccc1/C=C/C=Nc1ccc(N2CCOCC2)cc1	0	-50	122*	27
CCCCC/C=C/C(=O)CCc1ccc(O)c(OC)c1	0	2	118*	-28
Cc1sc2ncn(CC(=O)Nc3ccc(F)cc3)c(=O)c2c1C	·	2	21	·
Cc1cc(C)c(C#N)c(SCC(O)CS(=O)(=O)c2ccc(C(C)(C)C)cc2)n1 (stereo unspecified)	0	5	24	·
C[C@@H]1CN([C@H](C)CO)C(=O)c2cccc(NC(=O)CCCCCC(=O)Nc3ccccc3N)c2O[C@@H]1CN(C)C	1	-28	29	·
COc1ccc(OC)c(C(=O)c2coc3ccc(O)cc23)c1	0	-5	136*	20
COC(=O)CNC(=O)c1cn(-c2ccccc2)nc1-c1cccs1	0	-46	105*	·
C[C@H]1CN([C@@H](C)CO)C(=O)c2cc(NC(=O)Nc3ccc(C(F)(F)F)cc3)ccc2O[C@@H]1CN(C)S(=O)(=O)c1ccc(Cl)cc1	-1	21	121*	47
C[C@@H]1CN([C@@H](C)CO)C(=O)Cc2cc(NC(=O)Nc3ccc(C(F)(F)F)cc3)ccc2O[C@@H]1CN(C)S(=O)(=O)c1cccs1	-8	69	111*	18
CSc1sc(C(=O)Sc2ccccc2)c2c1S(=O)(=O)N(C)c1ccccc1-2	-1	-2	121*	9
C[C@@H]1CN([C@H](C)CO)C(=O)Cc2cc(NC(=O)Nc3ccc(C(F)(F)F)cc3)ccc2O[C@H]1CN(C)S(=O)(=O)c1cccs1	3	4	12	·
CCOc1ccccc1Nc1nc(Nc2ccccc2OCC)nc(Sc2nnc(C)s2)n1	·	-12	47	·
C[C@@H]1CN([C@H](C)CO)C(=O)c2cc(NC(=O)C3CCCCC3)ccc2O[C@@H]1CN(C)S(=O)(=O)c1ccc(F)cc1	1	-25	0	·

Source: PubChem (Broad Institute)
